According to PubChem BioAssay (EPA / NIEHS):
Records with an inconclusive call do not appear. Calls of active or inactive are those of the source. Rule for the calls, unless noted: active = hit-call score of the fitted dose curve at least 0.9, where 1 is the maximum; inconclusive = response in the unintended direction; inactive = score below 0.9.

Assays:
[1] = target: Estrogen receptor (Homo sapiens) (UniProt P03372); assay: OT_ERa_GFPERaERE_0120: Odyssey Thera (OT) 2-hour HeLa Transcription Induction Assay for Estrogen Receptor (AID 2283382)
Chain of Estrogen receptor (Homo sapiens) (P03372 whole entry, looked up): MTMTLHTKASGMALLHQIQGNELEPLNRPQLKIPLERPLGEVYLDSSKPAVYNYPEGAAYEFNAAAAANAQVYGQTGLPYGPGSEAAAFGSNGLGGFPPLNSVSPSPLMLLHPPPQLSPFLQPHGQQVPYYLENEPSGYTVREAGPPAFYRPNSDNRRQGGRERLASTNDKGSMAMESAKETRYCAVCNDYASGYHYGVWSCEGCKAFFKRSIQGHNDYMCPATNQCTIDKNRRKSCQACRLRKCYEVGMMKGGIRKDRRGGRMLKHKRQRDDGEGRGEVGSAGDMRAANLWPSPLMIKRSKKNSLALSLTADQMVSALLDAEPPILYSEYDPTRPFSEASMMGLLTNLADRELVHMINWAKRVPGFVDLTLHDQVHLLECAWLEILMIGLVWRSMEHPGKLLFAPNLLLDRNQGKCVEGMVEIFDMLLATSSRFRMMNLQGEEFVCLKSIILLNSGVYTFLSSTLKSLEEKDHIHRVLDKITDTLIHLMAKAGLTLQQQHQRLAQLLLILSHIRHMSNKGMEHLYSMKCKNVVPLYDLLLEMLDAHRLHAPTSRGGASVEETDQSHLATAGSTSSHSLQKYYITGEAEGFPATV
Outline: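 HeLa cells were dosed for 2 h, then GFP reporter induction was quantified by fluorescence microscopy with high-content image analysis. Gain of signal fitted against DMSO baseline.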

[2] = target: Bile acid receptor (Homo sapiens) (UniProt Q96RI1); assay: OT_FXR_FXRSRC1_0480: Odyssey Thera (OT) 8-hour HEK293T Protein-Complementation Assay for Farnesoid X receptor/SRC-1 Co-activator (AID 2283383)
Chain of Bile acid receptor (Homo sapiens) (Q96RI1 whole entry, looked up, the tested form may be a part): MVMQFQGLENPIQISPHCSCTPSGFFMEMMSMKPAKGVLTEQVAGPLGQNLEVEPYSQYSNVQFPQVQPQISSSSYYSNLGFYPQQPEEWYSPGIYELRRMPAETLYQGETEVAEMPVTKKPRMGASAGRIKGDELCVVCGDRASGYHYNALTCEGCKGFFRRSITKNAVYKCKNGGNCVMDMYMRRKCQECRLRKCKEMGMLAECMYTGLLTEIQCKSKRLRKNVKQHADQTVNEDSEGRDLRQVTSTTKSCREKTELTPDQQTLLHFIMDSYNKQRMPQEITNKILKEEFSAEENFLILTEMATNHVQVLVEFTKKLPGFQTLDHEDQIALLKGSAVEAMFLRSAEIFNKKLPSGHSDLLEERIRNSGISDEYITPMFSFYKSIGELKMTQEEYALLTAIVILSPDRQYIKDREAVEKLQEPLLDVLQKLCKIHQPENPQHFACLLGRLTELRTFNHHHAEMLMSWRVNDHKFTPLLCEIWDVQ
Outline: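 HEK293T protein-fragment complementation assay: FXR and SRC-1 coactivator are fused to reporter fragments, and their interaction restores a fluorescent reporter. Readout was taken 8 h after dosing, with gain of signal fit relative to DMSO.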

[3] = target: Bile acid receptor (Homo sapiens) (UniProt Q96RI1); assay: OT_FXR_FXRSRC1_1440: Odyssey Thera (OT) 24-hour HEK293T Protein-Complementation Assay for Farnesoid X receptor/SRC-1 Co-activator (AID 2283384)
Outline: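 HEK293T cells, 24 h after chemical dosing. FXR–SRC-1 coactivator interaction read as fluorescence from protein-fragment complementation of a split reporter. Gain of signal fitted against DMSO baseline.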

[4] = target: Retinoic acid receptor RXR-alpha (Homo sapiens) (UniProt P19793); assay: OT_NURR1_NURR1RXRa_1440: Odyssey Thera (OT) 24-hour HEK293T Protein Complementation Assay for Nurr1/retinoid X receptor (RXR) (AID 2283386)
Chain of Retinoic acid receptor RXR-alpha (Homo sapiens) (P19793 whole entry, looked up, the tested form may be a part): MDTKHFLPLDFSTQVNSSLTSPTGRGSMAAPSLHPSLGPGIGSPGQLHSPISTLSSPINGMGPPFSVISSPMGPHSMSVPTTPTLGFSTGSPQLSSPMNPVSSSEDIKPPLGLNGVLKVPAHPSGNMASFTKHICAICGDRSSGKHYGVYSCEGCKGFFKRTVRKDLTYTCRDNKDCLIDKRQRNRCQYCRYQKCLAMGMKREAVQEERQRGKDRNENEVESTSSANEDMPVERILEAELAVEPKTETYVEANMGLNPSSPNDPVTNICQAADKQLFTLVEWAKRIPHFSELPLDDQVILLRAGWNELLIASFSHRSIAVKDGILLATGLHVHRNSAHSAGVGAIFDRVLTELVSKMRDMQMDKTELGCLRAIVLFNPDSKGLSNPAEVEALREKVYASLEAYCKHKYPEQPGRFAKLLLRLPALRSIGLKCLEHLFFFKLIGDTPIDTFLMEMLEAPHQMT
Outline: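 HEK293T protein-fragment complementation of Nurr1 and RXRα fused to reporter fragments; compounds 24 h. Fluorescence gain from reconstituted reporter fitted versus DMSO.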

[5] = target: Peroxisome proliferator-activated receptor gamma (Homo sapiens) (UniProt P37231); assay: OT_PPARg_PPARgSRC1_0480: Odyssey Thera (OT) 8-hour Protein-Complementation Assay for Peroxisome Proliferator-activated Receptor Gamma / SRC-1 Co-activator (AID 2283387);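 note: nuclear to cytoplasmic split Venus YFP fluorescence ratio reporting PPARg SRC-1 interaction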
Chain of Peroxisome proliferator-activated receptor gamma (Homo sapiens) (P37231 whole entry, looked up, the tested form may be a part): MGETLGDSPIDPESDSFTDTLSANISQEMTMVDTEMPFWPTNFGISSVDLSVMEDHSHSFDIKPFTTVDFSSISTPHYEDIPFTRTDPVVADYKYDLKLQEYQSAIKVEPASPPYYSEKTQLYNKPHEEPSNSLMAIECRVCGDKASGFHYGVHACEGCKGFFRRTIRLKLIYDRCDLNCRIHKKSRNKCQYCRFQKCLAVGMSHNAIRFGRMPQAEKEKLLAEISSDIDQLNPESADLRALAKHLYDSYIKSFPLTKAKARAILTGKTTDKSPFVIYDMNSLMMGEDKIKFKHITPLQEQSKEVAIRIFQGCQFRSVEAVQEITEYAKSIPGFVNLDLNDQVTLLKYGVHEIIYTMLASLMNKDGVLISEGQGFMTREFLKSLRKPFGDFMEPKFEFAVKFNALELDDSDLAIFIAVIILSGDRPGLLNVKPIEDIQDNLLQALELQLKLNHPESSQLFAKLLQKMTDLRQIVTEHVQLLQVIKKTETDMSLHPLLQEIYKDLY
Outline: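 Read-out: 488 nm N/C fluorescence ratio from complemented Venus YFP fragments, ≥350 cells per image, gain-of-signal fitted against DMSO baseline. Fusions of PPARg/SRC-1 with IFP1/IFP2 expressed transiently in HEK293T; compounds applied 8 h.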

[6] = target: Peroxisome proliferator-activated receptor gamma (Homo sapiens) (UniProt P37231); assay: OT_PPARg_PPARgSRC1_1440: Odyssey Thera (OT) 24-hour Protein-Complementation Assay for Peroxisome Proliferator-activated Receptor Gamma/ SRC-1 Co-activator (AID 2283388);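 note: nuclear to cytoplasmic ratio of reconstituted Venus YFP fluorescence in fixed imaged cells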
Outline: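 Readout is the 488 nm N/C fluorescence ratio from fixed, Draq5-stained HEK293T cells after 24 h compound exposure. Cells carried transiently transfected PPARg and SRC-1 fused to Venus fragments, transfected 48 h before treatment.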

[7] = target: Retinoic acid receptor RXR-alpha (Homo sapiens) (UniProt P19793); assay: OT_NURR1_NURR1RXRa_0480: Odyssey Thera (OT) 8-hour HEK293T Protein Complementation Assay for Nurr1/retinoid X receptor (RXR) (AID 2283385)
Outline: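 HEK293T cells expressing Nurr1 and RXRα fused to reporter fragments (protein-fragment complementation); fluorescence measured 8 h after dosing. Gain of signal fitted relative to DMSO.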

[8] = ATG_XTT_Cytotoxicity: Cytotoxicity Assessment in the Attagene TRANS-FACTORIAL HepG2 Assay (AID 2283584)
Outline: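 Viability endpoint from XTT after 24 h chemical exposure of reporter-transfected human HepG2 liver cells; signal loss fitted relative to DMSO negative control.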

[9] = TOX21_p53_BLA_p2_viability: Viability Assessment in the Tox21 HCT-116 p53 Agonism Beta-lactamase Assay, Phase 2 (AID 2283591);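 note: compound exposure lasted 16 h at 37 °C; actives lower the ATP signal meaning cytotoxicity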
Outline: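 HCT116 p53-bla cells, 4000/well, dosed after 5 h plating (217-fold dilution of DMSO stocks) and incubated 16 h at 37C. Viability taken as cellular ATP by CellTiter-Glo luminescence after 30 min RT; signal loss marks cytotoxicity.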

[10] = CEETOX_H295R_11DCORT: CeeTox H295R High-throughput Steroidogenesis Assay for 11-Deoxycortisol (11DCORT) (AID 2283432; active = hit-call score of the fitted dose curve at least 0.9, where 1 is the maximum; inactive = score below 0.9;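 for AC50: 11-deoxycortisol secreted into the medium measured by LC-MS/MS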); details: actives raise or lower the signal
Outline: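 H295R cells; 10 uM forskolin prestim 48 h; compound in 0.1% DMSO 48 h; media extracted with MTBE; 11-deoxycortisol by LC-MS/MS, 7-point standard curve; gain/loss vs DMSO baseline; viability by MTT in same wells.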

[11] = CEETOX_H295R_OHPREG: CeeTox H295R High-throughput Steroidogenesis Assay for OH-Pregnenolone (OHPREG) (AID 2283434; active = hit-call score of the fitted dose curve at least 0.9, where 1 is the maximum; inactive = score below 0.9); details: actives raise or lower the signal
Outline: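 H295R cells pre-stimulated 48 h with 10 uM forskolin, then exposed 48 h to chemical in 0.1% DMSO. 17alpha-hydroxypregnenolone in medium quantified by MTBE extraction and HPLC-MS/MS; bidirectional fit versus DMSO, viability checked by MTT.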

[12] = CEETOX_H295R_OHPROG: CeeTox H295R High-throughput Steroidogenesis Assay for OH-Progesterone (OHPROG) (AID 2283435; active = hit-call score of the fitted dose curve at least 0.9, where 1 is the maximum; inactive = score below 0.9); details: actives raise or lower the signal
Outline: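 H295R adrenal cells prestimulated 48 h with 10 uM forskolin, then exposed 48 h to chemical (0.1% DMSO final). 17alpha-hydroxyprogesterone in medium quantified by HPLC-MS/MS; bidirectional fit versus DMSO, with MTT viability measured in the same wells.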

[13] = CEETOX_H295R_CORTIC: CeeTox H295R High-throughput Steroidogenesis Assay for Corticosterone (CORTIC) (AID 2283437; active = hit-call score of the fitted dose curve at least 0.9, where 1 is the maximum; inactive = score below 0.9;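 note: corticosterone secreted into medium quantified by mass spectrometry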); details: actives raise or lower the signal
Outline: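 H295R adrenal cells prestimulated 48 hours with 10 uM forskolin, then exposed 48 hours to chemical in 0.1% DMSO. Corticosterone in medium measured by HPLC-MS/MS after MTBE extraction; MTT viability in the same wells; bidirectional fit versus DMSO.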

[14] = CEETOX_H295R_CORTISOL: CeeTox H295R High-throughput Steroidogenesis Assay for Cortisol (AID 2283438; active = hit-call score of the fitted dose curve at least 0.9, where 1 is the maximum; inactive = score below 0.9); details: actives raise or lower the signal
Outline: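 Forskolin-primed H295R cells (10 uM, 48 h) treated 48 h with test chemical in 0.1% DMSO. Cortisol in medium quantified by MTBE extraction and HPLC-MS/MS; bidirectional fit vs DMSO, MTT viability in same wells.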

[15] = CEETOX_H295R_DOC: CeeTox H295R High-throughput Steroidogenesis Assay for DOC (AID 2283439; active = hit-call score of the fitted dose curve at least 0.9, where 1 is the maximum; inactive = score below 0.9); details: actives raise or lower the signal
Outline: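 H295R cells prestimulated 48 h with 10 uM forskolin, then exposed 48 h to test chemical (0.1% DMSO final). Medium 11-deoxycorticosterone measured by HPLC-MS/MS after MTBE extraction; bidirectional fit vs DMSO, viability checked by MTT in same wells.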

[16] = CEETOX_H295R_PROG: CeeTox H295R High-throughput Steroidogenesis Assay for Progesterone (PROG) (AID 2283442; active = hit-call score of the fitted dose curve at least 0.9, where 1 is the maximum; inactive = score below 0.9;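 for AC50: human H295R adrenal cells primed with 10 µM forskolin before dosing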); details: actives raise or lower the signal
Outline: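 Progesterone secreted by human H295R cells was measured by LC-MS/MS following 48 h chemical exposure at 0.1% DMSO, preceded by 48 h forskolin (10 uM) stimulation. Same-well MTT viability; cytotoxic concentrations diluted 10- or 100-fold and retested.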

[17] = CEETOX_H295R_ANDR: CeeTox H295R High-throughput Steroidogenesis Assay for Androstenedione (ANDR) (AID 2283436; active = hit-call score of the fitted dose curve at least 0.9, where 1 is the maximum; inactive = score below 0.9); details: actives raise or lower the signal
Outline: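 H295R cells, following OECD 456 with minor changes, exposed to chemicals for 48 h. Androstenedione in the medium was quantified by HPLC-MS/MS after MTBE extraction. Fitting was bidirectional versus DMSO; chemicals were diluted until MTT viability was ≥70%.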

[18] = CEETOX_H295R_ESTRADIOL: CeeTox H295R High-throughput Steroidogenesis Assay for Estradiol (AID 2283440; active = hit-call score of the fitted dose curve at least 0.9, where 1 is the maximum; inactive = score below 0.9;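 note: estradiol secreted into medium quantified by LC-MS/MS after dansyl derivatisation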); details: actives raise or lower the signal
Outline: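 Estradiol in spent medium measured by LC-MS/MS after dansyl chloride derivatisation. Forskolin-primed (10 uM, 48 h) human adrenal H295R cells received test chemical 48 h at 0.1% DMSO; concentrations lowered until MTT viability >/=70%.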

[19] = CEETOX_H295R_ESTRONE: CeeTox H295R High-throughput Steroidogenesis Assay for Estrone (AID 2283441; active = hit-call score of the fitted dose curve at least 0.9, where 1 is the maximum; inactive = score below 0.9;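 note: estrone secreted into medium measured by LC-MS/MS after dansyl derivatization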); details: actives raise or lower the signal
Outline: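 H295R cells prestimulated 48 h with 10 uM forskolin, then exposed 48 h to chemicals in 0.1% DMSO final; estrone in medium extracted with MTBE, dansyl-derivatized, quantified by HPLC-MS/MS; bidirectional fitting versus DMSO, viability by MTT.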

[20] = CEETOX_H295R_TESTO: CeeTox H295R High-throughput Steroidogenesis Assay for Testosterone (TESTO) (AID 2283457; active = hit-call score of the fitted dose curve at least 0.9, where 1 is the maximum; inactive = score below 0.9); details: actives raise or lower the signal
Outline: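 Testosterone secreted into the medium over 48 h by H295R cells (maximum passage 10) was quantified by LC-MS/MS after MTBE extraction. Fitted in both directions against DMSO, with concentrations diluted until MTT viability was ≥70%.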

Measured: AC50

[Co]
inactive: [1] | [2] | [3] | [4] | [5] | [6]

CCN(Cc1cccc(S(=O)(=O)O)c1)c1ccc(C(=C2C=CC(=[N+](CC)Cc3cccc(S(=O)(=O)O)c3)C=C2)c2ccc(O)cc2S(=O)(=O)[O-])cc1
inactive: [1] | [7] | [4] | [5] | [6] | [8]

CCCCCCC(C)OC(=O)CCCCC(=O)OC(C)CCCCCC (stereo unspecified)
inactive: [1] | [2] | [3] | [7] | [4] | [5] | [6] | [8]

CC(CCl)OP(=O)(OC(C)CCl)OC(C)CCl (stereo unspecified)
inactive: [1] | [2] | [3] | [7] | [6] | [8] | [9]

C(=C(c1ccccc1)c1ccccc1)c1ccccc1
inactive: [5] | [6] | [8] | [9]
active: [1] 1.52 µM | [2] 73.5 µM | [3] 76.8 µM | [7] 90.2 µM | [4] 81.3 µM

OC[C@@H](O)[C@@H](O)[C@H](O)[C@@H](O)CO
inactive: [7] | [4] | [5] | [6] | [8] | [9]

O=S(=O)(O)c1ccc2ccccc2c1
inactive: [1] | [2] | [3] | [7] | [4] | [5] | [6] | [8] | [9]

CC/C=C\CCOC(C)=O
inactive: [1] | [7] | [5] | [6] | [8] | [9]

c1ccc(B(c2ccccc2)c2ccccc2)cc1
active: [1] 45.8 µM | [10] 33.7 µM | [11] 15 µM | [15] 8.03 µM | [16] 12.6 µM
not listed: [17] | [18] | [19] | [20]
inactive: all other assays above

O=C(OCCOCCOCCOC(=O)c1ccccc1)c1ccccc1
inactive: [1] | [2] | [3] | [6] | [8] | [9]

Cc1cc(C)cc(O)c1
inactive: [1] | [4] | [5] | [6] | [8] | [9]

CCCCCCOC(=O)c1ccccc1O
inactive: [1] | [2] | [3] | [7] | [4] | [6] | [8]

Cc1ccc(S(=O)(=O)NCl)cc1
inactive: [1] | [4] | [5] | [6] | [8] | [9]

CC(C)OC(=O)c1ccccc1C(=O)OC(C)C
inactive: [1] | [2] | [3] | [4] | [5] | [6] | [8]

CCCCOc1ccc(N)cc1
inactive: [1] | [2] | [7] | [4] | [5] | [6] | [9]
active: [3] 36.9 µM

CN(C)Cc1ccccc1O
inactive: [1] | [3] | [4] | [6] | [8] | [9]

Cc1cccc(N(C)C)c1
not listed: [1] | [2] | [3] | [4] | [5] | [6] | [7] | [9]
inactive: all other assays above
